# Assay results taken from PubChem BioAssay AID1460 (National Center for Advancing Translational Sciences (NCATS), 2008).
# In all, about 270,000 compounds went through this assay and about 5,800 (2.1%) were called active. About 16% were inconclusive and are not listed. Calls follow the shape of the dose curve; as a rule, active = well fitted inhibition curve with a large enough effect; inconclusive = small, poorly fitted or top-dose-only effect; inactive = flat fitted curve, though single readings scatter. What follows is part of a selection rich in actives, with near analogues and random picks from the rest. Where a call stands in place of a potency, no number is given.
# Target: Microtubule-associated protein tau (Homo sapiens) (UniProt P10636)
# Experiment: qHTS for Inhibitors of Tau Fibril Formation, Thioflavin T Binding; also: nearly all actives have a fitted effect of over 55% in size
# Settings: recombinant tau K18 P301L (four-repeat tau fragment), heparin-induced fibrillization, ThT fluorescence; series mostly up to 57.4 µM
# In short: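 Recombinant human tau K18 fragment […] carrying P301L, 15 uM unlabeled plus 0.24 uM Alexa 594-labeled, was fibrillized with 20 uM heparin in 100 mM sodium acetate pH 7 for 6 hr at 37 C; 30 uM ThT fluorescence read after 1 hr.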
# Potency is read from the fitted curve at half-maximal effect.
# Microtubule-associated protein tau (Homo sapiens), sequence (P10636 561-689 P618L limits assumed): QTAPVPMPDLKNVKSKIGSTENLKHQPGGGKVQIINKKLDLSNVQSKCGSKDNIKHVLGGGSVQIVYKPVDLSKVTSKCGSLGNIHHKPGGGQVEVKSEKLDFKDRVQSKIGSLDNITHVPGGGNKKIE
row,Compound,Potency
1,COc1ccccc1-c1noc(-c2ccc(NCc3ccccc3)c([N+](=O)[O-])c2)n1,inactive
2,O=C(NCCc1c[nH]c2ccccc12)C(=O)NCC1CCCO1 (stereo not drawn),inactive
3,COc1ccc(N(C(=O)c2cccnc2)S(=O)(=O)c2ccc3c(c2)n(C)c(=O)n3C)cc1,inactive
4,CNC(=O)CN1C(=O)c2cccnc2Sc2ccccc21,inactive
5,CCN(CC)S(=O)(=O)c1ccc(C(=O)N=c2sc3cccc(OC)c3n2C)cc1,inactive
6,COc1cc(C(CC(=O)NCCC(C)C)N2Cc3ccccc3C2=O)cc(OC)c1OC (stereo not drawn),inactive
7,COc1ccc(N2CCN(C(C)=C3C(=O)c4ccccc4C3=O)CC2)cc1,inactive
8,CCOC(=O)c1c(S(=O)(=O)N2CCC(C(=O)NCc3ccccc3OC)CC2)c(C)n(C)c1C,inactive
9,COc1ccc(-c2nc3ccccc3o2)cc1NC(=O)c1cc([N+](=O)[O-])ccc1N1CCOCC1,inactive
10,Cc1nonc1C(=O)N/N=C/c1ccc(O)cc1,inactive
11,CC(C)(C)c1nnc(NC(=O)C2c3ccccc3Oc3ccccc32)s1,22.4 µM (active)
12,Cc1ccc(C(=O)Nc2nnc(-c3cccs3)s2)cc1C,inactive
13,O=C(NC(Cc1c[nH]c2ccccc12)C(=O)N/N=C/c1ccc(Br)cc1)c1cccs1 (stereo not drawn),inactive
14,O=C(CN1CCN(c2ccccn2)CC1)N1CCc2ccccc21,inactive
15,CCc1cccc(C)c1NS(=O)(=O)c1ccc(-c2cc(C)no2)s1,inactive
16,Cc1ccc2nc(/C(C#N)=C/c3ccc(-c4ccc(C(=O)OC(C)C)cc4)o3)[nH]c2c1,inactive
17,COC(=O)c1ccc2c(c1)N(CC(=O)Nc1ccc(C)c(C)c1)C(=O)c1ccccc1S2,inactive
18,CCOc1ccc(N(CC)S(=O)(=O)N2CCCC(C(=O)NCc3ccc(SC)cc3)C2)cc1 (stereo not drawn),inactive
19,Cc1ccccc1CN1CCC(CNC(=O)c2cc3ccc4cccnc4c3[nH]2)CC1,inactive
20,CCOc1cc(C(=O)Nc2nnc3n2CCS3)cc(OCC)c1OCC,inactive
21,Cc1nc2ccccc2cc1O,inactive

row,Compound,Potency
1,Cn1cc(/C=C/c2nc3ccccc3c(=O)n2-c2cccc([N+](=O)[O-])c2)c2ccccc21,inactive
2,Cc1ccc(Cc2nc3ccccc3nc2SCC(=O)Nc2cccc(C(F)(F)F)c2)cc1,inactive
3,Cc1cccc(-n2ccnc2SCC(=O)Nc2cccc3ccccc23)c1C,inactive
4,COc1ccc(Cc2nc3ccc(C(=O)NCc4ccc(OC)cc4OC)cc3o2)cc1,inactive
5,Nc1[nH][nH]c(=O)c1N=Nc1ccc2c(c1)OCO2,11.2 µM (active)
6,S=C(NCCc1ccccc1)N1CCCCC1,inactive
7,CCc1ccc(NC(=O)CCS(=O)(=O)c2cc3c(cc2Cl)NC(=O)CO3)cc1,inactive
8,Cc1ccc(Cl)cc1N(C)C(=O)C1CCCN(c2ncnc3onc(-c4ccc(F)cc4)c23)C1 (stereo not drawn),inactive
9,Cc1cccc(S(=O)(=O)c2cn(Cc3ccccc3)c3cc(N4CCOCC4)c(F)cc3c2=O)c1,inactive
10,COC(=O)C1=C(C)N(c2ccc(Br)cc2)C(=O)/C1=C\c1ccco1,inactive
11,CCOc1ccc(/C=N/NC(N)=S)cc1,inactive
12,CCOC(=O)c1sc(NC(=O)c2ccncc2)nc1C,inactive
13,Cn1sc(=O)c2cc(S(=O)(=O)NC3CC3)ccc21,12.6 µM (active)
14,Cc1ccc(Nc2c(-c3ccc(N(C)C)cc3)nc3nc[nH]n23)cc1,14.1 µM (active)
15,CSc1ccc(S(=O)(=O)NC2CCCCC2)cc1,inactive
16,O=[N+]([O-])c1cccc(C2=NCCS2)c1,inactive
17,COc1ccc(C=Nc2cccc3ncccc23)cc1,inactive
18,COc1ccc(-c2nc3sc(CCNS(=O)(=O)c4ccc(F)c(C)c4)c(C)n3n2)cc1,inactive
19,CCOC(=O)c1sc(=S)n(-c2cccc(OC)c2)c1N,inactive
20,CC(C)OC(=O)CN1C(=O)C(=O)c2ccccc21,inactive
21,O=C(Cn1c(-c2cccs2)cc2ccccc21)NCCc1ccc(Cl)cc1,inactive

row,Compound,Potency
1,CCOC(=O)Cc1csc(NC(=O)Nc2ccccc2)n1,inactive
2,Cc1c(C)n(Cc2ccc(Cl)cc2)c2ccc(C(=O)NCCc3ccc(S(N)(=O)=O)cc3)cc12,inactive
3,COc1ccc(Cn2ccn(Cc3cccc(OC)c3)c(=O)c2=O)cc1,inactive
4,CCc1ccc(N(CC)C(=O)CCn2cnc3onc(-c4ccc(F)cc4)c3c2=O)cc1,inactive
5,CC1CCCN(S(=O)(=O)c2ccc3[nH]c(=O)cc(C(=O)NCCc4ccc(Cl)cc4)c3c2)C1 (stereo not drawn),inactive
6,CN=c1scc(-c2cc(OC)ccc2OC)n1/N=C/c1c(C)[nH]c2ccccc12,14.1 µM (active)
7,CC1CCC(NS(=O)(=O)c2ccc3c(c2)n(C)c(=O)c(=O)n3C)CC1 (stereo not drawn),inactive
8,COCCNC(=O)Nc1ccc2nc(-c3ccco3)c(-c3ccco3)nc2c1,3.98 µM (active)
9,Cc1cccc(C2=N/C(=C/c3cccs3)C(=O)O2)c1,inactive
10,Cc1ccc(C)c(S(=O)(=O)n2nc(C)c(S(=O)(=O)N3CCC(C)CC3)c2C)c1,inactive
11,CCCCNC(=O)CSc1nc2cc3c(cc2c(=O)n1CCCCCC(=O)NCc1ccc2c(c1)OCO2)OCO3,inactive
12,COc1ccc(Cl)cc1C(=O)Nc1ccc(N(C)C(C)=O)cc1,inactive
13,CCOc1ccc(N2CC(C(=O)NCCN3C(=O)S/C(=C\c4cccnc4)C3=O)CC2=O)cc1 (stereo not drawn),22.4 µM (active)
14,N#C/C(=C/c1ccc(N2CCCCC2)o1)C(=O)NCCc1c[nH]c2ccccc12,4.47 µM (active)
15,Cc1cccc(C2C3=C(CCCC3=O)N=C3c4ccccc4C(=O)C32)c1 (stereo not drawn),14.1 µM (active)
16,Cc1cc2c(cc1S(=O)(=O)CCC(=O)Nc1ccc(OC(F)(F)F)cc1)OCC(=O)N2,inactive
17,CCN1C(=O)/C(=C2/Sc3ccccc3N2CCCS(=O)(=O)O)SC1=S,inactive
18,Oc1ccc2ccccc2c1N=Nc1nccs1,7.94 µM (active)
19,Cc1cc(C)c2sc(NC(=O)c3ccc(S(=O)(=O)N4CCCC4)cc3)nc2c1,inactive
20,CCC(=O)Nc1ccccc1-c1nc2ccccc2n(CC(=O)Nc2ccc(C)c(C)c2)c1=O,inactive
21,CCOc1ccc(CNC(=O)c2ccc3nc(CC)c(CC)nc3c2)cc1OC,inactive
